Sampled rows, rich in hits. Any-hit rate of the full collection: about 19%.
ELG1 DNA repair: inhibitors of ELG1-dependent DNA repair in HEK293T cells. HEK293T ELG1-luciferase reporter, luminescence, 16 h; DNA damage induced by 5-fluorouridine. Potency, µM (top dose mostly 46.1 µM), without a hit: top-dose activity change, negative = inhibition, usual class: inhibitors. hit rate 2.3% among 330,000; note: potency is the fitted concentration of half-maximal effect; nearly all actives have a fitted effect of over 55% in size
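5-Fluorouridine DNA damage + compound/DMSO, 2,000 cells/well, 16 h, 37 °C/5% CO2. ONE-Glo, 30 min RT, luminescence. Readout = decrease in reporter signal.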
IL-1B inflam inh: inflammasome signaling inhibition, IL-1 beta readout | THP-1 LPS/ATP IL-1B secretion, AlphaLISA, 16 h; hits give low values | hit rate 4.7% among 360,000 | activity change, % at 57.5 µM; in the data active = activity change below about -50%; inconclusive = mostly about -30% to -49%
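Secreted IL-1B measured by AlphaLISA bead assay after 16 h compound exposure of THP-1 cells; compounds (final up to 57.5 uM) added 1 h before LPS (250 ng/mL) and ATP (1.25 mM) stimulation; lower signal means less secretion.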
HT1080-NT tox: kills 2HG-producing HT-1080-NT fibrosarcoma cells. HT-1080-NT fibrosarcoma viability, CellTiter-Glo ATP luminescence, 48 h. Potency, µM (doses to about 46.1 µM), inactives show top-dose activity, negative = less viability, most hits filed as cytotoxic. hit rate 1.6% among 360,000;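 note: NT is the 2HG producing partner of a matched IDH1 knockdown line; potency is the fitted concentration of half-maximal effect; 0% = DMSO-treated cells and -100% = media-only wells without cells; nearly all actives have a fitted effect of over 55% in size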
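750 cells/well, RPMI + 5% FBS; 2 h settle, compound pin-transfer, 48 h at 37 degrees C. CellTiter-Glo 10 min RT, luminescence. Normalized to DMSO and media-only wells.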
HT1080 IDH1KD tx: toxicity to HT-1080 IDH1 knockdown cells (counter line); HT-1080 IDH1 knockdown viability, ATP luminescence, 48 h; Potency, µM (series often up to 46.1 µM), for the others: top-dose activity, negative = toxicity, actives largely listed as cytotoxic; hit rate 2% among 360,000;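 note: potency is the fitted concentration of half-maximal effect; 0% = DMSO wells and -100% = cell-free medium wells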
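Viability of IDH1-knockdown HT-1080 fibrosarcoma cells was assessed by CellTiter-Glo after 48 h at 37 °C with titrated compound; concentration-effect curves were classified by fit quality and response size.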
DT40 TDP1 CPT: growth inhibition of DT40 Tdp1-/-;hTDP1 cells with camptothecin (screen for TDP1 inhibitors); AID 686979; chicken DT40 Tdp1-/-;hTDP1 cells + 20 nM CPT, ATP luminescence, 48 h; hit rate 12% among 420,000; Potency, µM (top dose mostly 46.2 µM), without a hit: at the highest dose activity change, negative = growth inhibition, actives largely listed as inhibitors; note: potency is the fitted concentration of half-maximal effect; nearly all actives have a fitted effect of over 55% in size
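Chicken DT40 Tdp1-/- cells stably complemented with human TDP1 were seeded at 400 cells/well in medium containing 20 nM camptothecin, exposed to pin-transferred compounds, and grown at 37 °C for at least 48 hr. Viability was read as ATP luminescence.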
TDP1 cell noCPT: qHTS for Inhibitors of human tyrosyl-DNA phosphodiesterase 1 (TDP1): qHTS in cells in absence of CPT | AID 686978, 2013 | DT40 Tdp1-/- hTDP1 cells, no CPT, ATP luminescence, 48 h | hit rate 15% among 420,000 | Potency, µM (doses to about 46.2 µM), without a hit: at the highest dose activity change, negative = growth inhibition, hits mostly inhibitors; note: potency is the fitted concentration of half-maximal effect; nearly all actives have a fitted effect of over 55% in size
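A cellular qHTS used chicken DT40 cells lacking endogenous Tdp1 but carrying stably transfected human TDP1. Compounds were applied without camptothecin, and cell growth kinetics were judged by ATP-dependent luminescence after ≥48 hr.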
Starred values were filed as active, the others as inactive; ? = inconclusive; · = not tested or not shown. Unless noted, calls come from the whole dose curve; as a rule, active = well fitted curve in the direction sought with a large enough effect; inconclusive = small, poorly fitted or top-dose-only effect, or another doubt; inactive = no such curve, though single readings can be large; an effect the other way counts as inactive or inconclusive. Unless noted, % is set by controls: 0 for no effect and ±100 for the full control effect.

SMILES	ELG1 DNA repair	IL-1B inflam inh	HT1080-NT tox	HT1080 IDH1KD tx	DT40 TDP1 CPT	TDP1 cell noCPT
N#C/C(=C\c1ccc(N2CCOCC2)o1)C(=O)NCCc1ccccc1	-15.7%	-51.3*	-15.8%	-2.3%	?	?
CCC(=O)N1CCc2cc(S(=O)(=O)N(CC)c3cccc(C)c3)ccc21	-25.7%	-1.6	-8.9%	-19.9%	?	?
CCOC(=O)N1CCN(C(=O)C2CCN(S(=O)(=O)c3c(C)cc(C)cc3C)CC2)CC1	?	-6.9	-1.1%	-5.4%	?	18.4µM*
Cc1cc([N+](=O)[O-])ccc1-c1ccc(/C=N/NC(=O)c2ccc(Br)o2)o1	-11.6%	?	-0.9%	0.2%	?	?
O=C(N/N=C/c1cccs1)C(O)c1ccccc1 (stereo not given)	0.8%	-2.5	2.6%	1.2%	5.9%	-27.2%
O=C(NCCc1ccc(Cl)cc1)Nc1ccc(F)cc1	-1.4%	-25.9	2.5%	-3.9%	?	?
COc1ccc2nc(NC(=O)c3cccc(OCc4c(C)noc4C)c3)sc2c1	25.9µM*	-25.9	?	?	3.26µM*	2.91µM*
COCCNC(=O)C1(C)CCCN(C(=O)c2ccccc2F)C1 (stereo not given)	·	8.9	?	16.3%	-7.2%	-0.8%
CCC(C)N(C(=O)Cn1c(=O)cnc2ccccc21)C1CCS(=O)(=O)C1 (stereo not given)	14.3%	4.5	5.1%	0.7%	10.6%	-2.8%
CC1C(=O)C(C)(C)C(=O)OC1c1ccc([N+](=O)[O-])cc1 (stereo not given)	-3.7%	-4.3	-1.8%	1.3%	-11.6%	-19.4%
O=C(N[C@@H]1C[C@H]2CC[C@@H]1C2)c1ccco1	21.6%	-5.8	11.0%	0.8%	14.3%	-15.1%
Cc1cccc(CNC(=O)CCCN2C(=O)COc3ccc(C)cc32)c1	·	·	·	·	14.6µM*	?
CC(C)(C)c1ccc(CC(=O)N2CCC2(C)C(=O)NCc2cccs2)cc1 (stereo not given)	·	0.0	-17.8%	-2.2%	11.6µM*	10.3µM*
Cn1c(SCc2ccc(F)cc2Cl)nc2ccccc2c1=O	-1.1%	45.4	-2.7%	-11.8%	?	14.6µM*
CC(C)N(C)c1ncnc2c1ncn2[C@H]1CN(C2CCCC2)C[C@@H](CO)O1	·	22.3	0.2%	18.5%	-22.9%	-25.2%
CCCN(N=Nc1cccc([N+](=O)[O-])c1)c1cccc([N+](=O)[O-])c1	-7.1%	-50.6*	12.3%	7.1%	?	?
COc1cc(CNc2nc(C)c([N+](=O)[O-])c(C)c2C#N)cc(OC)c1OC	7.31µM*	38.8	-1.5%	-14.2%	20.6µM*	18.4µM*
CCCN1C(=O)c2ccccc2NC1c1ccc(OC)c(COc2ccc([N+](=O)[O-])c(C)c2)c1 (stereo not given)	·	·	·	·	?	17.8µM*
NC(=O)c1ccsc1NC(=O)COC(=O)c1ccccc1F	15.9%	-9.9	0.6%	-2.6%	-18.0%	-24.1%
Cc1ccc(-n2c(C)nc3c(cnn3-c3ccc(C)c(C)c3)c2=O)cc1C	6.2%	1.0	12.8%	-1.6%	18.4µM*	16.4µM*
CCc1ccc(NC(=O)C2CCN(S(=O)(=O)c3ccc4c(c3)CC(C)N4C(C)=O)CC2)cc1 (stereo not given)	7.3µM*	23.0	-2.8%	-1.4%	16.4µM*	10.3µM*
C(=C\c1ccc2nncn2c1)/c1ccccc1	·	-5.6	9.1%	22.9%	?	-28.7%
CCOC(=O)C(C)Oc1cccc2c(=O)n(CC(=O)NCc3ccco3)ccc12 (stereo not given)	11.9%	-54.5*	?	1.64µM*	1.64µM*	2.06µM*
C/C(=N\NC(=O)c1cc2ccccc2cc1O)c1cc2ccccc2o1	?	100.9	?	?	?	14.6µM*
Cc1cc(/C=C(\C#N)C(=O)NCc2ccccc2)cc(C)c1O	-1.8%	-6.5	2.4%	15.3%	-7.9%	-19.5%
SMILES	ELG1 DNA repair	IL-1B inflam inh	HT1080-NT tox	HT1080 IDH1KD tx	DT40 TDP1 CPT	TDP1 cell noCPT
c1ccc(-c2nc3ccccn3c2NC2CCCC2)nc1	6.3%	11.2	?	?	?	16.4µM*
CN(C(=O)COC(=O)c1ccccc1OCC(=O)Nc1ccc(Br)cc1)c1ccccc1	·	·	-20.4%	-12.9%	?	11.2µM*
Cc1cccc(NC(=O)c2ccc(OCc3c(C)noc3C)cc2)n1	-0.9%	52.8	-3.1%	-9.4%	?	13µM*
CCOCC(=O)Nc1ccc(-c2cn3c(C)csc3n2)cc1	·	·	·	·	-15.2%	?
Cc1ccc(C(=O)NCC(=O)NCC(=O)OCC(=O)c2ccc([N+](=O)[O-])cc2)cc1	0.4%	-18.6	2.7%	-2.0%	23.1µM*	23.1µM*
O=C(O)/C=C(\CC(=O)O)C(=O)O	·	·	·	·	-5.4%	-3.5%
COc1ccc(CC(=O)Nc2ccc3nc(Nc4cccc(Cl)c4)cc(C)c3c2)cc1	·	·	·	·	6.51µM*	5.8µM*

Screening results as filed in PubChem BioAssay.
